# Data as given in PubChem BioAssay AID777 (Sanford-Burnham Center for Chemical Genomics, 2007).
# Screen size: about 96,000 compounds; about 19,000 (20%) were called active. A selection follows. A number with no mark means an inactive call.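 Rule for the calls: active = blocking of liver enzyme CYP2C9 beyond about 50% at 5 µM (limit read from the data); inactive = the rest.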
# Target: Cytochrome P450 2C9 (Homo sapiens) (UniProt P11712)
# Test: blockers of cytochrome P450 2C9 activity – biochemical, luminescence, ADME assay, primary screen (AID 777)
# Details: CYP2C9 Supersomes, luciferin-H conversion, at 5 µM, hits give high values
# Cytochrome P450 2C9 (Homo sapiens), sequence (P11712 whole entry, looked up): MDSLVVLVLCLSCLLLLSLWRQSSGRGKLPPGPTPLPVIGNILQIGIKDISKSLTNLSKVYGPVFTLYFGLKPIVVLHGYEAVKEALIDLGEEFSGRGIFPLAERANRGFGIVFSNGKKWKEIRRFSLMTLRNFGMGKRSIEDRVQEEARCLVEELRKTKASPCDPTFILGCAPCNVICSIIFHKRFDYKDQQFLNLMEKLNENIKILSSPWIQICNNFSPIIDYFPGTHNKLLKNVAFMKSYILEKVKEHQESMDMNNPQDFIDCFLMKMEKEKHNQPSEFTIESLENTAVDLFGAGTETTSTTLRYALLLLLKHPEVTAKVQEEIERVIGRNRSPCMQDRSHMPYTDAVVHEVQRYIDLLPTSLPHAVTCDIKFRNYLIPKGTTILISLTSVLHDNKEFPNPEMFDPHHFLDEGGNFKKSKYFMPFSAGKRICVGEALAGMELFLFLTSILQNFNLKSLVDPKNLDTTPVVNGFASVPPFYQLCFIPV
row,Compound,inhibition
1,CCCCOc1ccc(-c2nnc(-c3ccco3)o2)cc1,19.4%
2,COc1ccc(O)c(C=Nc2cc(C)on2)c1,-5.4%
3,O=C(Nc1cccc2ccccc12)c1onc2c1CCCC2,-38.6%
4,Cc1nnc(NCCO)c2ccccc12,-5.4%
5,COc1ccc(C(=O)Nc2ccc(S(=O)(=O)Nc3onc(C)c3C)cc2)cc1OC,1.2%
6,Cc1[nH]c2ccccc2c1C(=O)COC(=O)C(C)C,-5%
7,CC(C)(C)c1csc(NC2=NS(=O)(=O)c3ccccc32)n1,17.4%
8,COc1ccc(CN2C(=O)CN=C2Nc2ccc(C)cc2C)cc1,31.5%
9,O=c1[nH][nH]c(=O)c2cc(N3CCCC3)ccc12,2.6%
10,CCOc1ccc(C(CCc2ccccc2)NC(=O)c2ccc(OC)c(OC)c2)cc1OCC (configuration not stated),76.1% (active)
11,N#Cc1c(/N=C/N2CCCC2)oc(-c2ccccc2)c1-c1ccccc1,79.9% (active)
12,COC(=O)CN1C(=O)C(O)=C(C(C)=O)C1c1ccc([N+](=O)[O-])cc1 (configuration not stated),3.5%
13,Cc1ccccc1-c1nnn(CC(=O)c2ccc(S(=O)(=O)N3CCCC3)cc2)n1,9%
14,CCN1C(=O)/C(=C2\SC(N3CCCCC3)=NC2=O)c2ccccc21,-20.1%
15,O=C(CCSCCc1ccccn1)Nc1nccs1,81% (active)
16,Cc1nc(SC(C)C)[nH]c(=O)c1Cc1ccccc1,26%
17,Cc1cccc(COc2ccccc2/C=N/Nc2ccc([N+](=O)[O-])cc2)c1,43.5%
18,O=C1CSC(=O)N1CCOCCN1C(=O)CSC1=O,7.2%
19,CC(C)C(=O)Nc1nnc(Sc2ccc(N(C)C)cc2)s1,-3.9%
20,O=C(NC(c1ccccc1)c1ccccc1)N1CCN(CCO)CC1,4%
21,CN1CCCN(S(=O)(=O)c2ccc3c(c2)OCCO3)CC1,-7.5%

row,Compound,inhibition
1,C=CCOc1ccc(C2/C(=C(\O)c3c(C)[nH]c(C(=O)OC)c3C)C(=O)C(=O)N2CCN(C)C)cc1 (configuration not stated),-6.1%
2,Cc1onc(-c2c(Cl)cccc2Cl)c1C(=O)c1c[nH]c(C(=O)NC2CC2)c1,7.6%
3,O=C(C(Cc1ccccc1)n1cccc1)N1CCN(C2CCCCC2)CC1 (configuration not stated),94% (active)
4,CC(CN1CCCCC1)OC(=O)c1ccccc1Cl (configuration not stated),9.2%
5,Cc1ccc(-n2ncc3c(N4CCN(c5ccc(F)cc5)CC4)ncnc32)c(C)c1,-9.7%
6,Cc1cc(C)c(C#N)c(SCc2ccccc2C(=O)O)n1,9.5%
7,CC1(C)Cc2nc3sc4c(SCC(=O)NC(c5ccccc5)c5ccccc5)ncnc4c3cc2CO1,20.2%
8,CCCCNC(=O)CSc1nnc(-c2ccco2)n1C,44.2%
9,COc1ccc(NC(=O)c2cccc(NC(=O)c3ccco3)c2)c(OC)c1,-50.5%
10,O=C(NC(=O)c1ccc(Cl)c(Cl)c1)OC1CCS(=O)(=O)C1 (configuration not stated),-16.4%
11,O=C(COc1ccc(S(=O)(=O)NCCc2ccccc2)cc1)N1CCCC1,45.1%
12,CCc1ccccc1NC(=O)CN(C)S(=O)(=O)c1ccc2c(c1)c(=O)n(C)c(=O)n2C,-17.2%
13,CC(C)(C)C(=O)c1cnc(Nc2ccccc2)s1,33.1%
14,CC1=NN(C(C)C)C(=O)C1,12.8%
15,CC(C)OC(=O)C(C#N)c1nc2ccccc2nc1N1CCN(Cc2ccccc2)CC1 (configuration not stated),62.6% (active)
16,COc1ccc(N2C(=O)CC(N3CCC(C(N)=O)CC3)C2=O)cc1 (configuration not stated),-20.9%
17,Cc1cc(NC(=O)CCC(=O)N(c2ccccc2)C(C(=O)NC2CCCC2)c2ccncc2)no1 (configuration not stated),55.9% (active)
18,COc1ccccc1C(=O)N1CCN=C1SCc1cccnc1,58.4% (active)
19,COc1cccc2sc(Nc3nc(C)c(C(C)=O)s3)nc12,64.5% (active)
20,CCn1c(=O)cc(O)c2ccccc21,-18.7%
21,O=C(c1ccccc1)N1CCN(c2ccc([N+](=O)[O-])c(NCc3ccco3)c2)CC1,87.1% (active)

row,Compound,inhibition
1,CCN(CC)S(=O)(=O)c1cc([N+](=O)[O-])ccc1NNC(=O)Nc1ccccc1,25.7%
2,CC(=O)NC1(c2cccc(F)c2)CCN(CC(=O)NC(C)C)CC1,4.1%
3,O=C(O)c1ccccc1-c1ccccc1C(=O)Nc1cccc2ccccc12,36%
4,CCN1C(=O)/C(=C\N2CCN(c3cccc(Cl)c3)CC2)SC1=S,4.9%
5,COc1cc(C(=O)N2CCN(C/C=C/c3ccccc3)CC2)cc(OC)c1C,67.7% (active)
6,Cn1nc(-c2ccccc2)c(CSc2cccc(Cl)c2)c1Cl,44.7%
7,O=S(=O)(c1cccc(-c2nnc(SC(F)F)n2-c2ccccc2)c1)N1CCCCC1,21.2%
8,Cc1nc2c(-c3ccc(F)cc3)c(C)nn2c(C)c1CCC(=O)NCc1ccco1,24.9%
9,CCOC(=O)C1=C(CN2CCc3ccccc32)NC(=O)NC1c1ccc(Cl)cc1 (configuration not stated),4.7%
10,Cc1cc(C)c2[nH]c(=O)c(C(c3nnnn3Cc3ccc4c(c3)OCO4)N3CCCC3)cc2c1 (configuration not stated),86.7% (active)
11,CCOC(=O)Cc1c(C)nc2c(C#N)c(C)nn2c1C,-3.2%
12,CCCNC(=O)c1ccc(Cl)c(Cl)c1,-10.8%
13,CN(C(=O)CC(NC(=O)c1ccccc1)(c1ccccc1)c1ccccc1)c1ccccc1,21.9%
14,CCOC(=O)c1ccc(N2C(=O)CC(N3CC(C)OC(C)C3)C2=O)cc1 (configuration not stated),5.1%
15,CCSC1(SCC)N=C(N)C2(C#N)C(c3ccccc3)NC(C)=CC12C#N (configuration not stated),6.1%
16,O=C(Nc1nccs1)C1CCN(S(=O)(=O)c2ccc(Cl)c(C(F)(F)F)c2)CC1,-45.5%
17,CCCN1Cc2cccc(C(=O)NCc3ccccc3)c2C1=O,16.3%
18,Cc1ccccc1NC(=O)Cc1nnc(SCC(=O)N2CCN(c3ccccc3)CC2)n1C,13.3%
19,O=C(OCC#CCSc1nnc(-c2ccncc2)o1)c1sc2ccccc2c1Cl,30.1%
20,Brc1ccc(OCCn2ccnc2)cc1,72.1% (active)
